# Experimental data reported in PubChem BioAssay AID602243 (Broad Institute, 2012).
# This is one part of the list. Active and inactive are the calls of the source. The rule behind the calls is not given here.
# Experiment: V. cholerae lux activation without autoinducers – BH1578 luxS cqsA deficient, cherry-pick, plate reader, dose response (AID 602243)
# Conditions: V. cholerae BH1578 lux reporter, luminescence, 6 h; series mostly up to 50 µM; activation: at the top concentration
row,SMILES,activation
1,COc1ccc2[nH]c(=O)c(CNc3ccc(C)c(C)c3)cc2c1,0.802% (inactive)
2,CCCS(=O)(=O)N1CCCC(C(=O)N2CCN(c3ccccc3)CC2)C1 (stereo not drawn),0.376% (inactive)
3,CN(CC(=O)Nc1ccc(OC(F)(F)F)cc1)C(=O)C1CCC1,2.11% (inactive)
4,O=C(Nc1ccc2oc(-c3ccc4ccccc4c3)nc2c1)c1cccs1,-0.042% (inactive)
5,CCC(C)(C)n1nnnc1CN1CCN(c2nc3ccc(C)cc3cc2C#N)CC1,0.074% (inactive)
6,CC1CN(C(=O)COC(=O)c2cccc(NS(=O)(=O)c3ccccc3)c2)CC(C)O1 (stereo not drawn),0.085% (inactive)
7,CC(C)CNC(=O)COC(=O)/C=C/c1ccco1,434% (inactive)
8,CCCn1nnnc1NCc1ccc(CC)cc1,4240% (inactive)
9,COc1cc(S(=O)(=O)N(Cc2cccs2)C2CC2)ccc1-n1cnnn1,0.162% (inactive)
10,CCOc1ccc(CCNC(=O)C2CCN(c3ccc(N4CCOCC4)nn3)CC2)cc1OCC,0.22% (inactive)
11,CC(=O)N1CCN(C(=O)c2cc(-c3ccc(Cl)s3)nc3ccccc23)CC1,0.973% (inactive)
12,CCc1cccc(C)c1N(C(=O)Cn1c(CO)nc2ccccc21)C(C)COC (stereo not drawn),0% (inactive)
13,O=C(NCc1ccccn1)c1c(O)c2c([nH]c1=O)CCCC2,0.073% (inactive)
